The values that follow come from PubChem BioAssay AID687014 (The Scripps Research Institute Molecular Screening Center, 2013).

Screen size: about 370,000 compounds; about 6,800 (1.8%) were called active. The sample holds actives, similar compounds and a random draw of the others, so the mix is not that of the screen.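 The calls were made as follows: active = activation above a cutoff set at the mean of all screened compounds plus 3 SD (cut at about 10% in these data); inactive = the rest.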

This test relates to Nuclear hormone receptor DAF-12 (Heterodera glycines), GAL4 fusion. The experiment in a line: H. glycines DAF-12 receptor agonists, primary screen, cell-based, luminescence, HEK293, GAL4 fusion, UAS-luciferase (AID 687014).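 Also: 0% = DMSO wells and 100% = sodium butyrate wells.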 Conditions: HEK293 GAL4-hgDAF12 UAS-luciferase reporter, agonist luminescence; at 6.8 µM; stronger effect = higher value; normalized to butyrate control. A general note: A reporter such as luciferase makes a cellular process visible.
In the case of `COC(=O)[C@H](Cc1ccccc1)NC(=O)Nc1ccc(S(N)(=O)=O)cc1`, the activation is -0.11% (inactive).
In the case of `O=C(Oc1ccc([N+](=O)[O-])cc1)c1ccc2ccccc2n1` it was 3.74% (inactive).
In the case of `CCOC(=O)c1ccc2c(c1)nc(C)n2CC` it was 12.8% (active).
In the case of `CCN(C(=O)CSc1cccc[n+]1[O-])c1ccccc1` it was -0.46% (inactive); in that of `Cn1c(SCc2c(F)cccc2Cl)nnc1-c1cnccn1`, 8.5% (inactive).
As to `O=C1CSc2ccc(C(=O)NCc3ccccn3)cc2N1`, the activation is 3.35% (inactive).
Take `Cc1ccnc(-n2sc3ccccc3c2=O)n1`: the activation was 4.36% (inactive).
With `CNS(=O)(=O)c1ccc(NC(=O)Nc2ccc3c(c2)OCO3)cc1`, the activation is 18.5% (active).
Then `Cc1cc2nc(-c3ccc(NC(=O)c4cccnc4)cc3)oc2cc1C`, with 10.8% (active); and `O=C(CCc1ccccc1)Nc1nn[nH]n1`, with 0.42% (inactive).
Then `CCC[C@H]1C(=O)CC[C@@]23CCCN2C(=O)CCC[C@@H]13`, with 1.6% (inactive); and `CCCCCCCCN1C(=O)[C@@H](CC(=O)N2CCN(C(=O)OCC)CC2)C[C@@]2(C(=O)OC)C1=C[C@H](C1CCCC1)O[C@@H]2C`, with -1.38% (inactive); and `O=c1oc(-c2ccccc2NS(=O)(=O)c2ccc(Cl)cc2)nc2ccccc12`, with 0.61% (inactive).
Then `O=C(CNC(=O)c1ccccc1F)OCC(=O)c1c[nH]c2ccccc12`, with 1.04% (inactive); and `CN1CCc2ccccc2C1Cc1ccccc1NC(=O)c1sc2ccccc2c1Cl` (configuration not stated), with 5.85% (inactive).
Take `CCOC(=O)[C@]12CCCCC/C=C\1N(Cc1ccc(OC)cc1)C(=O)[C@H]2CC(=O)N1CCOCC1`: the activation was 4.14% (inactive).
Then `COc1cccc(C(=O)Nc2cc3c(cc2Br)OCCCO3)c1`, with 13.2% (active); and `CCN(CC)S(=O)(=O)c1cccc(NC(=O)c2ccc(S(=O)(=O)N3CCCC3)cc2)c1`, with -4.53% (inactive).
For the compound `CCOC(=O)c1cc2c(nc1NC(=S)Nc1ccccc1)CC(C)(CC)OC2` (configuration not stated), the activation is -0.06% (inactive).
In the case of `C=CCn1c(SCC(N)=O)nnc1-c1ccccc1OC` it was -1.84% (inactive); in that of `CC(=NCC1CCCO1)c1c(O)[nH]c(=O)[nH]c1=O` (configuration not stated), -2.34% (inactive); in that of `CCOc1ccc(NC(=O)c2ccc(NC(=O)C3CCCO3)cc2)cc1` (configuration not stated), -1.61% (inactive).
Then `Cc1ccc(-c2csc(NCCc3nc4cc(Cl)c(Cl)cc4n3CCOCCO)n2)cc1`, with 0.43% (inactive); and `COc1ccc(NC(=O)N2CCC(Cc3ccccc3)CC2)cc1`, with 1.2% (inactive); and `O=C(c1ccc(Cl)cc1)n1cnc2ccccc21`, with 0.03% (inactive).
In the case of `O=C(NN=Cc1ccccc1)c1ccccc1` it was 12.9% (active); in that of `COC(=O)Nc1nc2ccc(C(=O)C3CC3)cc2[nH]1`, 6.35% (inactive); in that of `CCOC(=O)N1CCN(Cc2oc(CO)cc(=O)c2O)CC1`, 1.66% (inactive).
Consider `O=C(Oc1ccc(-c2nc(-c3ccccn3)no2)cc1)c1ccccc1`, for which the activation was 10.9% (active).
Then `Cc1cc(OC(=O)c2ccccc2Cl)ccc1N1C(=O)CCC1=O`, with 1.41% (inactive).
Then `O=C(NNC(=O)c1csc(-c2cccnc2)n1)Nc1ccc(Cl)cc1`, with -2.54% (inactive).
In the case of `Nc1ncnc2c1ncn2C1OC(CO)CC1O` (configuration not stated) it was -1.31% (inactive); in that of `COc1ccc(N2CCN(CCNS(=O)(=O)c3ccc([N+](=O)[O-])cc3)CC2)cc1`, -4.01% (inactive).
For `Cc1cc2nc(SCCN3CCOCC3)[nH]c2cc1C`, the activation was 11.8% (active).
Then `c1ccc(-c2cc(-c3ccccc3)[nH]n2)cc1`, with 12.2% (active).
Then `N#Cc1cccc(C(=O)NCC2CCN(C(=O)C(=O)c3cc4ccccc4o3)CC2)c1`, with -0.57% (inactive); and `CC(C)CNC(=O)OCc1cn(Cc2ccc(F)cc2)nn1`, with 0.8% (inactive); and `O=C(CCS(=O)(=O)Cc1ccccc1F)NCCCN1CCCCC1`, with 0.82% (inactive).
Consider `c1ccc(Nc2nc(-c3ccncc3)cs2)nc1`, for which the activation was 14.5% (active).
Then `O=C(Nc1ccc(S(=O)(=O)N2CCCC2)cc1Cl)C1=COCCO1`, with -1.4% (inactive).
Then `C=CCN(Cc1ccc2c(c1)OCO2)C(C#CC1CC1)C(C)(C)C` (configuration not stated), with 0.18% (inactive).
In the case of `C#CCN(C[C@@H]1[C@@H](OC(=O)NC2CC2)[C@@H](OC(=O)NC2CC2)Cn2c(=O)ccc(=O)n21)S(=O)(=O)c1ccc(C)cc1` it was -1.94% (inactive); in that of `COCc1cc(C)nc(SCC(=O)Nc2cccc(C)c2)c1C#N`, 0.86% (inactive).
For `Cc1ccccc1Nc1nc(N)nc(CSc2nnc3ccccn23)n1`, the activation is -2.26% (inactive).
In the case of `COc1ccc(C2Nc3ccccc3C(=O)N2Cc2cccs2)cc1COc1c(C)cccc1C` (configuration not stated) it was 1.89% (inactive); in that of `C=CCN1C(=O)N(Cc2ccccc2)c2ccccc2S1(=O)=O`, -2.37% (inactive); in that of `CCc1ccccc1NC(=O)CSc1nnc(-c2cccs2)o1`, 2.52% (inactive).
Then `CN(c1ccccc1)S(=O)(=O)c1ccc(C(=O)NCCc2ccccc2)cc1`, with 4.14% (inactive); and `Cc1cnc(C(=O)OCC(=O)N2CCc3ccccc32)cn1`, with 1.4% (inactive).
On to `COC(=O)Cc1nnn2c1[C@H](C)[C@H](c1ccccc1[N+](=O)[O-])OCC2`, for which the activation is -0.34% (inactive).
Then `O=C1CC(c2ccc3c(c2)OCO3)N=C2N(CC3CC3)C/C(=C/c3ccccc3)N12` (configuration not stated), with -2.7% (inactive); and `CC(NC(=O)C(=O)N/N=C/c1ccc(Cl)cc1)c1ccccc1` (configuration not stated), with -4.35% (inactive); and `COCCNC(=O)c1ccc2nc(Cc3ccc(OC)c(OC)c3)oc2c1`, with 4.83% (inactive).
In the case of `Cc1ccc(Cn2cc(CN3[C@@H](C)COc4cc(Br)ccc4S3(=O)=O)nn2)cc1` it was -0.49% (inactive); in that of `O=C(NCc1ccco1)c1ccc(NS(=O)(=O)c2cccc([N+](=O)[O-])c2)cc1`, 0.98% (inactive); in that of `Cc1ccn(-c2cccc(-n3ccc(C)n3)n2)n1`, 18.1% (active).
For the compound `Cc1ccccc1C(=O)NC(=S)NC1CC1`, the activation was 0.72% (inactive).
Then `CCOC(=O)C1(Cc2ccccc2)CCN(Cc2cn(C(C)=O)c3ccccc23)CC1`, with 1.22% (inactive); and `Nn1c(SCC(=O)Nc2cccc3ccccc23)nnc1-c1cc(-c2ccc(F)cc2)n[nH]1`, with -2.56% (inactive); and `CNc1cncc(-c2ccc(NS(C)(=O)=O)cc2)n1`, with 20.8% (active).
Then `COC(=O)c1ccc(-c2noc(CN(Cc3ccccn3)CC3CCCO3)n2)cc1` (configuration not stated), with 1.07% (inactive); and `C=C(C)C#CC(Cc1ccccc1)NCC1CC1` (configuration not stated), with 1.34% (inactive); and `C[C@@H](CN1C2=NC[C@@H](Cc3ccccc3)N2C[C@H]1Cc1ccc(O)cc1)NC(=O)CCC1CCCCC1`, with 1.3% (inactive).
Then `COC(=O)C1=C(C)N(Cc2ccccc2C(F)(F)F)C(=NCC2CC2)NC1c1cccc(Cl)c1` (configuration not stated), with 4.82% (inactive).
As for `CC(=O)c1cc(-c2ccc3ccccc3c2)c(=O)n2c1CCC2`, the activation is 0.58% (inactive).
Then `c1ccc(Cc2c(-c3ccco3)nc3c4ccccc4ccn23)cc1`, with 22.7% (active); and `Cc1cccc(NC(=O)c2cccc(C(=O)Nc3cccc(C)c3C)n2)c1C`, with -1.93% (inactive).
Regarding `CCCNC(=O)c1c(Cl)cnn1-c1ccc(C)cc1`, the activation is 14.5% (active).
In the case of `COc1cccc(N(C(=O)C2COc3ccccc3O2)C(C(=O)NC2CCCCC2)c2ccc(O)cc2)c1` (configuration not stated) it was 0.49% (inactive); in that of `COC(=O)c1ccc(N2CCOCC2)c(NC(=O)c2ccc3c(c2)OCCO3)c1`, 0.79% (inactive); in that of `NS(=O)(=O)c1ccc2nc(NC(=O)C3=COCCO3)sc2c1`, 12.8% (active).
For the compound `O=C(NC1CCC1)c1ccc(C#CC2CC2)cn1`, the activation is 14.1% (active).
In the case of `CCC(c1nc2ccccc2[nH]1)n1c(=O)c(-c2cccs2)nc2ccccc21` (configuration not stated) it was 1.53% (inactive); in that of `CCCOc1ccc(Oc2c(Cl)cnn(Cc3cccc4ccccc34)c2=O)cc1`, -0.9% (inactive); in that of `NC(=O)Cc1ccc2sc(-c3ccccc3)nc2c1`, 16.9% (active).
Then `CSCCC(NC(=O)c1ccco1)C(=O)NCCc1ccc(F)cc1` (configuration not stated), with 0.46% (inactive).
Take `Cc1nonc1NC(=O)c1oc2ccccc2c1C`: the activation was 4.37% (inactive).
`COC(=O)[C@@]12CCCCC3=C1N(CCC3)C(=O)[C@H]2CC(=O)NCc1cccc2ccccc12`: the activation is -3.73% (inactive).
In the case of `O=C(CSc1nnnn1C1CCCC1)N1CCCCC1` it was 11.8% (active); in that of `Cc1ccc(S(=O)(=O)NCCC(=O)Nc2cccc(S(N)(=O)=O)c2)cc1C`, 1.82% (inactive).
In the case of `CCN(CC(=O)NCCc1ccccc1)S(=O)(=O)c1ccc(C)cc1` it was -0.97% (inactive); in that of `O=C(NCc1cccc(CNC(=O)Nc2cccc(O)c2)c1)Nc1cccc(O)c1`, -0.42% (inactive); in that of `COC(=O)C1CN(CCc2ccccc2)CCS(=O)(=O)N1Cc1cccc(Cl)c1` (configuration not stated), -0.51% (inactive).
With `Cc1nc2cc(NC(=O)Nc3cccc(F)c3)ccc2n1C`, the activation is 14.2% (active).
In the case of `CCCN(CCC)c1ccc(C(O)c2nnc(-c3ccccc3)o2)cc1` (configuration not stated) it was -0.77% (inactive).
Regarding `COc1ccc(CNS(=O)(=O)c2cc(Br)ccc2Br)cc1`, the activation is 1.03% (inactive).
In the case of `Cn1nc(-c2ccccc2)c(CSc2cccc(Cl)c2)c1Cl` it was -1.11% (inactive); in that of `CC(C)CNc1cccc2c1S(=O)(=O)N(Cc1cn(Cc3ccc(Cl)cc3)nn1)Cc1ccccc1O2`, 1.68% (inactive); in that of `O=C(Nc1ccc(-c2nnc(-c3ccccc3)o2)cc1)C1CCCO1` (configuration not stated), 13.7% (active).
Then `O=Cc1cn(-c2ccccc2)nc1-c1ccccn1`, with -0.68% (inactive).
In the case of `CCOC(=O)Cn1c2c(n(-c3ccc(F)cc3)c1=O)C=C(c1ccccc1)[C@@H](C)C(C(=O)N(C)C1CCCCC1)=C2` it was -2.75% (inactive); in that of `Cc1ccoc1C(=O)Nc1cccc(Oc2ccccc2)c1`, 11.7% (active).
